Values joined by “and” are separate entries in the source; they are usually repeats but may differ in a detail not shown here. Identical values can stand only once. The panel holds about 83,000 compounds, 20% with a hit somewhere; the sample as a whole holds those more often.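 How to read the values: 0–100, growth inhibition (40 = 60% inhibited); 0, no net growth; -100 to 0, cell death (-40 = 40% of starting cells died; -100 = all dead).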 Unmarked numbers belong to inactive results. Active and inactive are the calls of the source. The calls were made as follows: active = growth percent below 10; inactive = the rest.
system: HL-60(TB) leukemia; assay: NCI-60 one-dose screen, 48 h (100 = growth as untreated, 0 = no growth, -100 = all killed); conditions: 10 µM unless noted

| Compound | growth |
| --- | --- |
| Cc1ccccc1NC(=O)N/C(N)=N/c1nc(C)c(C)s1 | -2.57% (active) |
| CC(=O)Nc1ccc(C(=O)/C=C/c2ccc(N(C)C)cc2)cc1 | 104% |
| C/C(=C\c1ccccc1)c1ccccn1 | 70.9% |
| O=C(CCN1CCCC1)Nc1ccc2c(Nc3ccccc3)c3ccccc3nc2c1 | -46% (active) |
| O[C@H]1CO[C@H]2[C@@H]1OC[C@@H]2Oc1ccc(Nc2nc(Nc3ccc(F)c(Cl)c3)ncc2F)cc1Cl | 104% |
| CCc1cccc(CC)c1NC(=O)c1sc2nc3c(cc2c1N)CCCC3 | 41% |
| COc1ccc(C2=CC(c3ccc(Oc4ccnc5cc(Cl)ccc45)c(OC)c3)c3c(nc(OC)[nH]c3=O)N2)cc1 (stereo not given) | 85.7% |
| COc1ccc(Br)c2c1C(=O)CC2 | 151% |
| N=C(N)N=Nc1ccc(O)cc1 | 69% [100 µM] |
| COc1cc2c(cc1OC)N(CCO)C1=C(C(=O)OC1)C2c1ccc(Cl)c(Cl)c1 (stereo not given) | 93.4% |
| CC(C)(O)C1CCCN1C(=O)c1ccccc1I (stereo not given) | 89.3% |
| O=C1C(Cl)=C(Nc2ccc(Nc3ccccc3)c(NC3=C(Cl)C(=O)c4ccccc4C3=O)c2)C(=O)c2ccccc21 | 61.6% |
| N#Cc1c(-c2ccccc2)cc(-c2ccccc2)n(CCCC(=O)Nc2ccccc2N)c1=O | 21.5% |
| O=c1c(Br)ccc(Br)cc1Br | -58.8% (active) |
| CCn1nc(-c2ccc(C(=O)OC)cc2)nc2c(=O)n(C)c(=O)nc1-2 | 132% |
| Cc1oc(-c2ccc(Cl)cc2)nc1/C=C/C(=O)c1ccccc1 | 97.1% |
| CCN(CC)CC(C)(C)C(=O)/C=C/c1ccc(Cl)c(Cl)c1 | -10.2% (active) |
| CCc1ccc(C(=O)/C=C/C23c4ccccc4C(c4ccccc42)C2C(=O)NC(=O)C23)cc1 (stereo not given) | -12.3% (active) |
| COc1ccc(NC(=O)c2cccc(-c3cc(=O)c4c(O)c(OC)c(OC)cc4o3)c2)cc1 | 130% |
| CCCCC1C(=O)N(c2ccccc2)N(c2ccccc2)C1=O | 102% |
| c1ccc2cc(C[n+]3ccn(Cc4ccc5ccccc5n4)c3)ccc2c1 | -42.3% (active) and -25.4% (active) |
| COc1ccc2occ(C3=C(c4c[nH]c5ccccc45)C(=O)N(O)C3=O)c2c1 | 97.3% |
| O=C1OC(c2ccc(-c3ccccc3)cc2)=C/C1=C/c1cccs1 | 75% |
| CCCCCN1C=C/C(=C\C(=O)N(C)c2ccc(Br)cc2)c2ccccc21 | 98.2% |
| COc1ccc2nc3cc(Cl)ccc3c(NCCCNC(C)=O)c2c1 | 57.7% |
